Test [1] deals with Zika virus NS2B-NS3 protease. Nature of the test: Primary screen GU AMC qHTS for Zika virus inhibitors (AID 1347154).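 Further: 0% = no-inhibitor control and -100% = no-enzyme control; nearly all actives have a fitted effect of over 70% in size.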 The method, boiled down:
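Unlinked Zika NS2B hydrophilic domain/NS3 protease domain noncovalent complex (25 nM final) in 10 mM Tris-HCl pH 8.0, 0.01% Tween 20, with AMC peptide substrate. Fluorescence (ex 340, em 450 nm) change over 15 min, room temperature; percent inhibition fitted to 4-parameter Hill equation.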
Background: Quantitative high-throughput screening tests each substance at several concentrations.

The nature of test [2]: Primary qHTS for small molecule stabilizers of the endoplasmic reticulum resident proteome: Secreted ER Calcium Modulated Protein (SERCaMP) assay (AID 1508630). Further: on the % scale 0 is the no-effect control and ±100 the full control effect. The gist of the method:
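GLuc-SERCaMP-expressing SH-SY5Y cells, pretreated 16 h with compound, are challenged with thapsigargin to empty ER calcium stores; after 4 h, coelenterazine is added directly to the medium and luminescence is imaged.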

For test [3], the target named is Cytochrome P450 1A2 (Homo sapiens) (UniProt P05177). Nature of the test: p450-cyp1a2 (AID 410; calls by dose curve; further: potency means the concentration at half of the fitted maximal effect). The method, boiled down: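 Human CYP1A2 (20nM) demethylated Luciferin-ME at its Km (100uM) in 100mM KPO4. After 10 min compound preincubation, NADPH regeneration ran the reaction 60 min at room temperature. Luciferin was read by luminescence, normalized to 57 uM furafylline.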
Cytochrome P450 1A2 (Homo sapiens), sequence (P05177 whole entry, looked up): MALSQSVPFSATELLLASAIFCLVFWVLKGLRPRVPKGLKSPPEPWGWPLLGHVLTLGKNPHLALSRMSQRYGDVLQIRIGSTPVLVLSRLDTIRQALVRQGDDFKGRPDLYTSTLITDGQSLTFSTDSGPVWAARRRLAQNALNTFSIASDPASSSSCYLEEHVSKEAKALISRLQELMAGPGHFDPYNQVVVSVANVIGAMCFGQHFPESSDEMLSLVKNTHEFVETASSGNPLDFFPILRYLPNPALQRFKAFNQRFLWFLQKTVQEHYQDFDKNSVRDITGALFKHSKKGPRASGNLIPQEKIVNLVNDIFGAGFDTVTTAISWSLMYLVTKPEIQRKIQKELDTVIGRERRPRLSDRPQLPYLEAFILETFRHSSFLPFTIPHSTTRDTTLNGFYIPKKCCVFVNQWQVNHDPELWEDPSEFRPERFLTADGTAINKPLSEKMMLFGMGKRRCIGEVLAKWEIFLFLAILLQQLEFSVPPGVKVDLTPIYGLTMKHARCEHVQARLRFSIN

The target in test [4] is Glucocorticoid receptor (Homo sapiens) (UniProt P04150). The test is described as follows: GR-GFP Redistribution (AID 450;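 active means compounds whose dose series gives a full or clear partial fitted curve of increased nuclear translocation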; further: potency means the concentration at half of the fitted maximal effect). Particulars: U2OS GR-GFP nuclear translocation, laser cytometry, 2 h.
Glucocorticoid receptor (Homo sapiens), sequence (P04150 whole entry, looked up): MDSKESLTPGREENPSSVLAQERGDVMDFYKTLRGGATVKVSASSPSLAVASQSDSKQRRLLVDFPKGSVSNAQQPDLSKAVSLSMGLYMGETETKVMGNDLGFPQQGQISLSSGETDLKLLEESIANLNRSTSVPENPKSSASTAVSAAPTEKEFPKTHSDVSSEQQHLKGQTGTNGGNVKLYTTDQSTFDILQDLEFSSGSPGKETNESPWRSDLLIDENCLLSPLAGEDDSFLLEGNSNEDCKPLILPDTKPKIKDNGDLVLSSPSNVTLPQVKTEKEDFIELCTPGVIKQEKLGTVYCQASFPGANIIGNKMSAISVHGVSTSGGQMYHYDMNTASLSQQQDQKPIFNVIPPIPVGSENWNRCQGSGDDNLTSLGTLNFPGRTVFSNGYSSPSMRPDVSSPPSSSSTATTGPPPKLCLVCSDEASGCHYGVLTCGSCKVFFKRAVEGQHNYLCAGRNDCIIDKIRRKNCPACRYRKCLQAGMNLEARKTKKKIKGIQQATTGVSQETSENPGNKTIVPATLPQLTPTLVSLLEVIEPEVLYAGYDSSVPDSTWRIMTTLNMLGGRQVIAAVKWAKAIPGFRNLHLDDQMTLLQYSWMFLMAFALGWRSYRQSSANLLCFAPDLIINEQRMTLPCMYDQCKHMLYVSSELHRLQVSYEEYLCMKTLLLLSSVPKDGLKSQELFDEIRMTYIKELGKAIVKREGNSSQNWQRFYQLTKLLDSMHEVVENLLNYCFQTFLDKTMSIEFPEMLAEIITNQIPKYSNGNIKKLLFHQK
Test [5] shares this target. The test is described as follows: GR-EFC Redistribution (AID 451; calls by dose curve; further: potency means the concentration at half of the fitted maximal effect). Particulars: CHO-K1 GR-EFC translocation, beta-gal luminescence, 2 h. The gist of the method:
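CHO-K1 cells stably expressing nuclear-localized β-gal enzyme acceptor and GR fused C-terminally to the enzyme donor fragment; ligand-driven nuclear translocation restores β-gal by complementation. Compounds titrated up to 46 uM final, 2 h at 37 °C; luminescence read.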

Test [6] deals with Mitogen-activated protein kinase 10 (Mus musculus) (UniProt Q61831). The test is described as follows: JNK3 AlphaScreen Assay (AID 530; active means well fitted curve in either direction with a large enough effect, not every such curve was filed as active;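 further: kinase came from lysate of stimulated human HepG2 cells; signal reports phosphorylation of biotinylated GST-cJun 1-79 at Ser73 with 10 µM ATP; on the % scale 0 is the no-effect control and ±100 the full control effect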). The method, boiled down:
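JNK3 came from HepG2 lysates pre-activated with IL-1beta and TNF-alpha and phosphorylated biotinylated GST-cJun (1-79) at 10 uM ATP, pH 7.6, room temperature. Compounds were titrated. AlphaScreen signal used anti-phospho-cJun (Ser73) antibody.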
(Bead proximity is the source of the signal in Alpha formats.)

Test [7] addresses Cytochrome P450 2C19 (Homo sapiens) (UniProt P33261). The test is described as follows: qHTS Assay for Inhibitors and Substrates of Cytochrome P450 2C19 (AID 899). Further: potency means the concentration at half of the fitted maximal effect; nearly all actives have a fitted effect of over 60% in size. The method, boiled down: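 NADPH-dependent conversion of Luciferin-H EGE (10uM, at KM) by 5nM enzyme in 50mM KPO4, 60 min at 37C following 10 min compound preincubation. Stopped with luciferin detection buffer; luminescence read after 20 min.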

A short description of test [8]: qHTS Assay for Lipid Storage Modulators (AID 1519; calls by dose curve). The following applies: Drosophila S3 cells, BODIPY lipid droplet/cell ratio, laser cytometry, cells loaded with oleic acid; for activity change, negative = inhibition: at 57.5 µM (top of the series). The method, boiled down: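 Cells seeded at 5,000 per well were treated with compounds over a concentration series and loaded with oleic acid (400 uM, as added). Lipid droplet fluorescence (488 nm excitation, 500-530 nm channel) was read by laser-scanning cytometry and normalized to 20 uM Triacsin C.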

For test [9], the target named is DNA dC->dU-editing enzyme APOBEC-3G (Homo sapiens) (UniProt Q9HC16). The test is described as follows: qHTS for inhibitors of Vif-A3G interactions: Validation (AID 588379). Further: 0% is about no effect. The gist of the method: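 HeLa cells stably expressing Vif and A3G-eYFP, 700 cells/well, incubated overnight at 37 deg C, then exposed to compound overnight at 37 deg C. Inhibition of Vif-mediated degradation read as increased yellow fluorescence (Ex 488/Em 500-530) by laser-scanning cytometry.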
DNA dC->dU-editing enzyme APOBEC-3G (Homo sapiens), sequence (Q9HC16 whole entry, looked up): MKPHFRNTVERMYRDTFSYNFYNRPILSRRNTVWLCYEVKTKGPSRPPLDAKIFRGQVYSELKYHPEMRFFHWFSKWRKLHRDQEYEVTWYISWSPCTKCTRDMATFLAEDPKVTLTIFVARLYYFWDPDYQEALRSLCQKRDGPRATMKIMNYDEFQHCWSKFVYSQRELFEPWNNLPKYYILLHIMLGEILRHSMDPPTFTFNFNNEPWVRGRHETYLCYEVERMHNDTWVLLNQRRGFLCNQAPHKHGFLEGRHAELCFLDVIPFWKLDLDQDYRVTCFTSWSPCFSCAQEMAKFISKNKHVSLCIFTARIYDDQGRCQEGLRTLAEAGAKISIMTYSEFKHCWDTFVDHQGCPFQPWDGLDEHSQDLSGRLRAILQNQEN

Test [10] in a line: AP1 Signaling Pathway (AID 357; active means well fitted curve in either direction with a large enough effect, not every such curve was filed as active; further: on the % scale 0 is the no-effect control and ±100 the full control effect). The following applies: ME-180 AP-1-bla reporter, EGF-induced, beta-lactamase ratio, 5 h; at 38 µM (top of the series). The gist of the method: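 Read-out was the 460nm/530nm emission ratio (excitation 405nm) after CCF4 loading for 2.5 hours at room temperature. Cells carried an AP-1-driven beta-lactamase reporter, were stimulated with EC50 EGF plus compound for 5 hours, and AC50 values came from titrations.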

Test [11] is described as follows: NFAT Signaling Pathway (AID 444; active means well fitted curve in either direction with a large enough effect, not every such curve was filed as active;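 further: carbachol stimulus at about its EC50 of 1 µM final; on the % scale 0 is the no-effect control and ±100 the full control effect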). The following applies: Jurkat NFAT-bla M1, carbachol, beta-lactamase ratio, 5 h; at 38 µM (top of the series). The method, boiled down: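 Jurkat cells carrying an NFAT-driven β-lactamase reporter and co-transfected muscarinic M1 receptor were treated with compound plus carbachol (1 uM final, an EC50 level) for 5 h at 37 °C. CCF4 loading followed for 1 h at RT; 460/530 nm ratio gave %activity.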

Test [12] can be described thus: Stat Signaling Pathway (AID 446; active means well fitted curve in either direction with a large enough effect, not every such curve was filed as active). The following applies: ME-180 (cervical carcinoma) SIE beta-lactamase reporter, IL-6 stimulated, 5 h; at 38 µM (top of the series). The method, boiled down:
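ME-180 SIE-bla cells; overnight plating; cpd + IL-6 40 pM, 5 h, 37 C; LiveBLAzer 2.5 h RT; 460/530 nm emission ratio. Normalized to 300 pM IL-6 and 125 nM JAK inhibitor controls.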

Test [13] addresses 3',5'-cyclic-AMP phosphodiesterase 4B (Homo sapiens) (UniProt Q07343). The test is described as follows: qHTS Assay for Inhibitors of PDE-IV (AID 607; active means well fitted activation curve with a large enough effect in the main read-out, with a control signal flat, not every such curve was filed as active; further: % of control where 0% means no effect). The gist of the method:
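ACTOne HEK293 cells carry a modified cAMP-gated CNG channel and express endogenous PDE4; plated 1000 cells/well, compounds up to 22.9 uM final. Membrane-potential dye fluorescence (ex 535/em 590) was read; parental cells received 10 uM forskolin + 100 uM RO 20-1724.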

Test [14] addresses Guanine nucleotide-binding protein G(i) subunit alpha-1 (Homo sapiens) (UniProt P63096). Nature of the test: qHTS Assay for Inhibitors of RGS12 GoLoco Motif Activity (Green Fluorophore) (AID 879).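 Further: 0% = labeled peptide with Gαi1 and full inhibition = labeled peptide alone without protein; negative values mean loss of peptide binding seen as reduced polarization.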 The gist of the method:
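Fluorescence polarization assay: 50 nM Gαi1 with 10 nM FITC-labeled RGS12 GoLoco peptide in 10 mM Tris pH 7.5, 150 mM NaCl, 0.1 mM GDP, 0.05% NP40, 10 min at room temperature with compound.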

Test [15] is described as follows: qHTS Assay for Identification of Small Molecule Agonists for Thrombopoietin (TPO) Signaling Pathway (AID 917). Further: on the % scale 0 is the no-effect control and ±100 the full control effect. The gist of the method: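 We measured Glycoprotein IIb promoter–luciferase output in IL-3-starved Ba/F3 murine cells expressing the human TPO receptor after 24 hrs at 37 C with compounds and 26 pM TPO.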
Test [16] has as its target Pyruvate kinase (Leishmania mexicana) (UniProt Q27686). Nature of the test: qHTS Validation Assay for Inhibitors of Leishmania Mexicana Pyruvate Kinase (AID 945).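 Further: 0% = DMSO only neutral control wells.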 The gist of the method:
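The enzyme is a highly purified E451W mutant of LmPYK used at 0.2 nM. It converts 0.5 mM PEP and 0.1 mM ADP over 1 h at room temperature; product ATP is quantified by luciferase luminescence relative to DMSO controls.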

The target of test [17] is Ubiquitin carboxyl-terminal hydrolase 1 (Homo sapiens) (UniProt O94782). The test is described as follows: Inhibitors of USP1/UAF1: Pilot qHTS (AID 504865).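 Further: rhodamine fluorescence freed from ubiquitin-rhodamine substrate followed over time; top concentration of the series differs between compounds; on the % scale 0 is the no-effect control and ±100 the full control effect; nearly all actives have a fitted effect of over 35% in size.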 The method, boiled down:
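Kinetic fluorescence assay: 1nM USP1/UAF1, 15 min compound preincubation, then 150nM Ub-Rho; 480/540 nm.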

[18] abbreviates: measured here: cell count channel max response.
The mark [19] stands for this setting: measured here: lipid channel max response.

Records with an inconclusive call do not appear. Calls of active or inactive are those of the source. Unless noted, the call rests on the fitted dose curve; in most records, active means well fitted curve in the direction sought with a large enough effect; inconclusive means small, poorly fitted or top-dose-only effect, or another doubt; inactive means no such curve, though single readings can be large; an effect the other way counts as inactive or inconclusive.

Pyruvate kinase (Leishmania mexicana), sequence (Q27686 2-499 E452W): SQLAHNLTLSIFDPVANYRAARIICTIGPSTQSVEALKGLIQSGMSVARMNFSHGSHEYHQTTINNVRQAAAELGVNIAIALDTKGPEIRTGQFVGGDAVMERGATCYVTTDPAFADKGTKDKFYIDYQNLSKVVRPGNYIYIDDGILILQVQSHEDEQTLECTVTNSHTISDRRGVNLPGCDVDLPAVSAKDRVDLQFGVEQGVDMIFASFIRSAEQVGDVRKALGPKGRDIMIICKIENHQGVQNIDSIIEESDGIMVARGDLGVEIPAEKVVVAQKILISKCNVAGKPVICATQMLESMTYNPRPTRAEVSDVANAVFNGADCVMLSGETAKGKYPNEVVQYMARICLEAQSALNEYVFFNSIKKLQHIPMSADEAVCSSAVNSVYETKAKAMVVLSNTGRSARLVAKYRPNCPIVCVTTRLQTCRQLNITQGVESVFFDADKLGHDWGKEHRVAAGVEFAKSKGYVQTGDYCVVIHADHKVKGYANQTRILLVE
Cytochrome P450 2C19 (Homo sapiens), sequence (P33261 whole entry, looked up): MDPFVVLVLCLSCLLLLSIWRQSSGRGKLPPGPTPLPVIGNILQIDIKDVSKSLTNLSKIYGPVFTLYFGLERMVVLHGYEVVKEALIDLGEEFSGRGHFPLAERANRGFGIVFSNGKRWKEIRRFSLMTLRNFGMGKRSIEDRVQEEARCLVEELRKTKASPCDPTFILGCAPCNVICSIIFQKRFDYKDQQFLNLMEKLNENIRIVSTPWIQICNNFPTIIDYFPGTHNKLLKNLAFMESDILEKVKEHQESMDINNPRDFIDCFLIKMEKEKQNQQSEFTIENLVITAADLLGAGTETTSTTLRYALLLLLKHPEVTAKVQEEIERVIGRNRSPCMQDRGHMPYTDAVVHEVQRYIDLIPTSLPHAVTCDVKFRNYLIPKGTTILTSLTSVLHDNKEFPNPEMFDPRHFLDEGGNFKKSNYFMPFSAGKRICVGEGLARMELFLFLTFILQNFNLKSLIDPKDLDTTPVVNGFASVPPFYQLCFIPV
3',5'-cyclic-AMP phosphodiesterase 4B (Homo sapiens), sequence (Q07343 whole entry, looked up): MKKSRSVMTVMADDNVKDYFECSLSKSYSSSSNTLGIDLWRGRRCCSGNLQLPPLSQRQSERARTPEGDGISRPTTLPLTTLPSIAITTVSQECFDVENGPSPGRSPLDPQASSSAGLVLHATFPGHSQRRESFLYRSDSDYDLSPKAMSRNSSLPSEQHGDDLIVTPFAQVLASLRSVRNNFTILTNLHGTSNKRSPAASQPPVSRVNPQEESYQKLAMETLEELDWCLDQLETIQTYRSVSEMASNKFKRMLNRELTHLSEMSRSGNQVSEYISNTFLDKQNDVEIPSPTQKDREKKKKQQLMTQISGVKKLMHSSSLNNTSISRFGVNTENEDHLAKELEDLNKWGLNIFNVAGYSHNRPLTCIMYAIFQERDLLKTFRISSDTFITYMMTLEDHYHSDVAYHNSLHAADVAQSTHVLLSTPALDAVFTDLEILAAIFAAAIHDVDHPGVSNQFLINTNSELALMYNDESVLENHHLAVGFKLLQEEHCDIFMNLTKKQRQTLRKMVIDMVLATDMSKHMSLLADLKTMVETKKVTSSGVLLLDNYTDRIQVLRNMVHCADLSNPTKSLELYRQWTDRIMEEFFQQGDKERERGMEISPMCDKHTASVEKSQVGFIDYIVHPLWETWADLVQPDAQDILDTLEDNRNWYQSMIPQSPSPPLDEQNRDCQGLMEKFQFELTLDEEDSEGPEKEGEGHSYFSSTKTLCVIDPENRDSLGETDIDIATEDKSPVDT
Ubiquitin carboxyl-terminal hydrolase 1 (Homo sapiens), sequence (O94782 whole entry, looked up): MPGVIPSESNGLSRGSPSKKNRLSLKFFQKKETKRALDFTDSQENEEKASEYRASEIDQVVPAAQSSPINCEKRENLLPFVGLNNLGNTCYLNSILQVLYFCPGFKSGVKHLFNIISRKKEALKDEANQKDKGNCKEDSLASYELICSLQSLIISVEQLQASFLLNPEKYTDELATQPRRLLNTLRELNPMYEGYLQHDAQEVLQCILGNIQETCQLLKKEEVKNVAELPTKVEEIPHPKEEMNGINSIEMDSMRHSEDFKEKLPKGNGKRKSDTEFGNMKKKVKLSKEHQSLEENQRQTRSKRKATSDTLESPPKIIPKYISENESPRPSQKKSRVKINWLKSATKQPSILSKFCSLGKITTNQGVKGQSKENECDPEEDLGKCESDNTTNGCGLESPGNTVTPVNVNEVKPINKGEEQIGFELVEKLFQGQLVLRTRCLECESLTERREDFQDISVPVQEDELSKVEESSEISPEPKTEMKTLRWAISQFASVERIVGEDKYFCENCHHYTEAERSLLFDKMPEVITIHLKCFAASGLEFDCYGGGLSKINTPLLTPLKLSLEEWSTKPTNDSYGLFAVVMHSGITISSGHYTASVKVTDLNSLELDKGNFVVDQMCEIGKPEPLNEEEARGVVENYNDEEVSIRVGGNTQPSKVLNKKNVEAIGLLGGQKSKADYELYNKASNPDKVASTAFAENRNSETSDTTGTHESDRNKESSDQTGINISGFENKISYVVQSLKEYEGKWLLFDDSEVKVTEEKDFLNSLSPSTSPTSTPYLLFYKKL
Guanine nucleotide-binding protein G(i) subunit alpha-1 (Homo sapiens), sequence (P63096 whole entry, looked up): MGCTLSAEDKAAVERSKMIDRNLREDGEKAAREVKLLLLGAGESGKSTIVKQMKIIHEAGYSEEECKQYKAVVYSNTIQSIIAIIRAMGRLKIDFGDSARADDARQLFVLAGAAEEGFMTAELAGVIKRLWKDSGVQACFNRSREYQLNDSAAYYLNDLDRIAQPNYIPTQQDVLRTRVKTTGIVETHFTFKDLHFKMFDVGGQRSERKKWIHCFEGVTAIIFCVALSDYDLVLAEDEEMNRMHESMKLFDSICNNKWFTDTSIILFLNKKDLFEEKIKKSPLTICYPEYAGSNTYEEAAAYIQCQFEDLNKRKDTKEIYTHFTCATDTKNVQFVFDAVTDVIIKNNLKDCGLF

Consider `N[C@H](C(=O)O)C1C(C(=O)O)C1C(=O)O` (some centres not stated), for which the Potency result in test [1] and in [2] was “inactive” throughout.

On to `CO[C@H]1C[C@@H]2CC[C@@H](C)[C@@](O)(O2)C(=O)C(=O)N2CCCC[C@H]2C(=O)OC([C@H](C)C[C@@H]2CC[C@@H](O)[C@H](OC)C2)CC(=O)[C@H](C)/C=C(\C)[C@@H](O)[C@@H](OC)C(=O)[C@H](C)C[C@H](C)/C=C/C=C/C=C/1C` (some centres not stated), for which the Potency entry in [1] and in test [2] was “inactive” throughout.

`c1ccc2[nH]c(NCCCc3cnc[nH]3)nc2c1`: the Potency result in [1] and in test [2] was “inactive” throughout.

Regarding `CCCCC/C=C\C/C=C\C/C=C\C/C=C\CCCC(=O)O[C@H](COCCCCCCCCCCCCCCCC)COP(=O)([O-])OCC[N+](C)(C)C`, the activity change, negative = inhibition in test [1] was 13.2% [at 6.83 µM] (inactive); in [2], -11.5% [at 3.88 µM] (inactive).

Consider `CC(=O)N[C@@H](CSC/C=C(\C)CC/C=C(\C)CC/C=C(\C)CCC=C(C)C)C(=O)O`, for which the Potency entry in test [1] and in test [2] was “inactive” throughout.

Turning to `CCCCCCCCCCOCCC(=O)O`, the activity change, negative = inhibition in [1] is 12.5% [at 6.83 µM] (inactive); in test [2] it was -6.7% [at 3.88 µM] (inactive).

As to `CCCCC/C=C\C/C=C\C/C=C\C/C=C\CCCC(=O)O[C@@H](CO)COCCCCCCCCCCCCCCCC`, the activity change, negative = inhibition in test [1] is 9.81% [at 6.83 µM] (inactive); in [2], -14% [at 3.88 µM] (inactive).

On to `O=c1nc2ccccc2c2n1CC(CN1CCN(c3ccccc3)CC1)N2` (configuration not stated), for which the Potency result in [1] and in test [2] was “inactive” throughout.

Take `COC(=O)[C@H]1C2CC3c4[nH]c5ccccc5c4CCN3CC2CC[C@@H]1O` (some centres not stated): the Potency result in test [1] and in [2] was “inactive” each time.

On to H-LVVYPWTQR-OH, for which the values for the activity change, negative = inhibition in [1] and in test [2] were 5.8% [at 6.83 µM] (inactive) and 18.2% [at 3.88 µM] (inactive), respectively.

`CCCCC[C@H](O)/C=C/[C@@H]1[C@@H](C/C=C\CCCC(=O)O)[C@@H](O)C[C@@H]1O`: the activity change, negative = inhibition in test [1] was 11.6% [at 6.83 µM] (inactive); in test [2] it was -25.7% [at 3.88 µM] (inactive).

On to `CCC(=O)N[C@@H]1Cc2ccccc2[C@@H](c2ccccc2)C1`, for which the Potency in test [3] is 15.8 µM (active); in [4], > 46 µM (inactive); in [5] it was > 46 µM (inactive); in test [7], 7.94 µM (active). In addition, the Potency entry in test [6], in [9], in test [1] and in test [2] was “inactive” in each case. In addition, the activity change, negative = inhibition in test [8] was 10.8% (inactive). Besides, the results for the max response in [8] (setting [18]) and in test [8] (setting [19]) were 13.4% and 28.8%, respectively.

For `CC1=C(/C=C/C(C)=C\C=C\C(C)=C\C(=O)O)C(C)(C)CCC1`, the Potency result in test [1] and in [2] was “inactive” each time.

For `CC(N)=NCCC[C@H](N)C(=O)O`, the activity change, negative = inhibition was -5.19% (inactive) in test [10], 5.13% (inactive) in test [11] and 4.11% (inactive) in test [8]. Also, the activity, negative = inhibition in test [12] was -24.9% (inactive). Further, the Potency in test [4] and in test [5] was > 46 µM (inactive) each time. The Potency entry in [6], in [13], in [15], in test [16], in [17] and in test [9] was “inactive” each time. Also, the Potency entry in [1] and in [2] was “inactive” throughout. In addition, the result in test [14] was inactive. For the same molecule, the max response in test [8] (setting [18]) was -7.21%; in [8] (setting [19]) it was -3.8%.

Source of the values: PubChem BioAssay (NCATS).
